The supplement of paper PMC11732987, “Enantioselective OTUD7B fragment discovery through chemoproteomics screening and high-throughput optimisation” (Communications Chemistry, 2025)

Legend:
Test in all cases: log2 ratio of Biotin-Ahx-Ub-VS probe labelling (fragment/DMSO); higher = less target engagement (more negative = stronger competition), active = hit call of the paper (q ≤ 0.05, log2 ratio ≤ -1)
Conditions in all cases: compound concentration: 200 uM; treatment time: 3 h
[1] = molecular target: USP9X (UniProt Q93008)
Summary of the method: (§1)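 HEK293T lysate (495 µg per sample, in Tris/CHAPS/IGEPAL buffer with protease inhibitors) was exposed in triplicate for 3 h to fragment at 200 µM or to vehicle, then to Biotin-Ahx-Ub-VS at 0.5 µM final for 1 h. Labelled DUBs were enriched on NeutrAvidin, digested with LysC and trypsin, and analysed by diaPASEF LC-MS/MS. Spectronaut label-free quantities were normalised to the global median, and values are average log2 ratios of fragment over vehicle from an unpaired t-test. Only proteins with ≥2 unique peptides were used.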

[2] = molecular target: UniProt O00487
Summary of the method: as §1

[3] = molecular target: UniProt O00507
Summary of the method: as §1

[4] = molecular target: UniProt P51784
Summary of the method: as §1

[5] = molecular target: T1, UniProt Q5T2D3
T1 sequence (whole entry): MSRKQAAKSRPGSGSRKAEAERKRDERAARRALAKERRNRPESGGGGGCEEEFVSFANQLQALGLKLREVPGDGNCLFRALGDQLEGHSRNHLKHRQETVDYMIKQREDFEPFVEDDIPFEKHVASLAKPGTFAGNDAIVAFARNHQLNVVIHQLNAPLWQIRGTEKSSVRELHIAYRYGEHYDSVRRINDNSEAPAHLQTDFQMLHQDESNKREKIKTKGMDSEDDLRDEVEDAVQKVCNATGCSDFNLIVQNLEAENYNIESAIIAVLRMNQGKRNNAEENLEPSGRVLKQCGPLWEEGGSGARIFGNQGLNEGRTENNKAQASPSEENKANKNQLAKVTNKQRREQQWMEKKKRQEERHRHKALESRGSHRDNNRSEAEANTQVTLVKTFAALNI
Summary of the method: as §1

[6] = molecular target: T2, UniProt Q8TE49
T2 sequence (whole entry): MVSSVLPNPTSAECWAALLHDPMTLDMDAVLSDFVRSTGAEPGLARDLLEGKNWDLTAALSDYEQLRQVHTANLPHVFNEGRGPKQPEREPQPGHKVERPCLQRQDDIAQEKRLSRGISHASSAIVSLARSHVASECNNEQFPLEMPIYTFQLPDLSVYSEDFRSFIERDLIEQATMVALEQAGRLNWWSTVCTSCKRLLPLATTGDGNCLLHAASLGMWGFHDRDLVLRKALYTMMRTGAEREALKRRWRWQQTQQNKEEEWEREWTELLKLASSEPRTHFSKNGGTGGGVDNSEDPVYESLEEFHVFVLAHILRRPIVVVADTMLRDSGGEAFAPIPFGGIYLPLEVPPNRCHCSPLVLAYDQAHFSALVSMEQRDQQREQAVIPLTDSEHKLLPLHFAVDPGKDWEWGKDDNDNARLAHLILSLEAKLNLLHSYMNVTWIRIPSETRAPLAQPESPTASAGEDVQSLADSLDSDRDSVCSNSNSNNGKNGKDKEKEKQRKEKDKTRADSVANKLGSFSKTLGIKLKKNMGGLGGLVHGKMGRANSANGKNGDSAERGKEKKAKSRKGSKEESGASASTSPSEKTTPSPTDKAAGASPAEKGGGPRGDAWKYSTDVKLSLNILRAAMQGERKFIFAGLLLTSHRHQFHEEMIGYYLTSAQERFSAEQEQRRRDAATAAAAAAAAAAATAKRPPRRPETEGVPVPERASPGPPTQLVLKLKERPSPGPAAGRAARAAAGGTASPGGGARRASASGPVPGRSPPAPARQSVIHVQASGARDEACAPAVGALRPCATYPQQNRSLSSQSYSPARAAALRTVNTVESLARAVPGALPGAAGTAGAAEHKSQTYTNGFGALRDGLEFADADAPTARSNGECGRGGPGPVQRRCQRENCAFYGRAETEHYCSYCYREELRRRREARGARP
Summary of the method: as §1

[7] = molecular target: T3, UniProt Q9P2H5
T3 sequence (whole entry): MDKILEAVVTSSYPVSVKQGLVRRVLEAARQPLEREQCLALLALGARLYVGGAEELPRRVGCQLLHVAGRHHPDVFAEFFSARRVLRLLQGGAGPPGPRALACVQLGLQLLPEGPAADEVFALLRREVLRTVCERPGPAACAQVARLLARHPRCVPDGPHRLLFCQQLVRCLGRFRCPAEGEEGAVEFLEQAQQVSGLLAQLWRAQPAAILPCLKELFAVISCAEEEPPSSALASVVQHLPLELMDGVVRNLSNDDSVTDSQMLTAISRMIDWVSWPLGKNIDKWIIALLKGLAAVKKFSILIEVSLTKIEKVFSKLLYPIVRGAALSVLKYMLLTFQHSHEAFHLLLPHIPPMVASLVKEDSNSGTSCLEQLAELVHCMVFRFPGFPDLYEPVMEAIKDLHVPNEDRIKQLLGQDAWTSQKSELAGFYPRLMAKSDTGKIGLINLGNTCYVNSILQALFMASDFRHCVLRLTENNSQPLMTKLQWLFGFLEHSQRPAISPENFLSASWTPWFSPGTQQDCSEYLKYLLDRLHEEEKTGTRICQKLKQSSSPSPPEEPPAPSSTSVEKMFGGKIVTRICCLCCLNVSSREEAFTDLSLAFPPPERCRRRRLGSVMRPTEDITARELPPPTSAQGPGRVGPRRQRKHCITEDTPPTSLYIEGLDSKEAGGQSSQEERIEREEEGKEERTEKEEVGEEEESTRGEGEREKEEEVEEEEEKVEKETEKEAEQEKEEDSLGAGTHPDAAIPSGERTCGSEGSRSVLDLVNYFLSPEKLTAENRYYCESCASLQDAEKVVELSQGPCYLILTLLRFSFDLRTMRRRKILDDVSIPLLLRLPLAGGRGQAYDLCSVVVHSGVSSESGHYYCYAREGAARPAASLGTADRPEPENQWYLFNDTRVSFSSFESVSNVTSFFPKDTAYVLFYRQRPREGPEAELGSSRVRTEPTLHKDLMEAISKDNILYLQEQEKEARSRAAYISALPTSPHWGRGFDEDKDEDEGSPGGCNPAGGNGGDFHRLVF
Summary of the method: as §1

[8] = molecular target: T4, UniProt Q9UGI0
T4 sequence (whole entry): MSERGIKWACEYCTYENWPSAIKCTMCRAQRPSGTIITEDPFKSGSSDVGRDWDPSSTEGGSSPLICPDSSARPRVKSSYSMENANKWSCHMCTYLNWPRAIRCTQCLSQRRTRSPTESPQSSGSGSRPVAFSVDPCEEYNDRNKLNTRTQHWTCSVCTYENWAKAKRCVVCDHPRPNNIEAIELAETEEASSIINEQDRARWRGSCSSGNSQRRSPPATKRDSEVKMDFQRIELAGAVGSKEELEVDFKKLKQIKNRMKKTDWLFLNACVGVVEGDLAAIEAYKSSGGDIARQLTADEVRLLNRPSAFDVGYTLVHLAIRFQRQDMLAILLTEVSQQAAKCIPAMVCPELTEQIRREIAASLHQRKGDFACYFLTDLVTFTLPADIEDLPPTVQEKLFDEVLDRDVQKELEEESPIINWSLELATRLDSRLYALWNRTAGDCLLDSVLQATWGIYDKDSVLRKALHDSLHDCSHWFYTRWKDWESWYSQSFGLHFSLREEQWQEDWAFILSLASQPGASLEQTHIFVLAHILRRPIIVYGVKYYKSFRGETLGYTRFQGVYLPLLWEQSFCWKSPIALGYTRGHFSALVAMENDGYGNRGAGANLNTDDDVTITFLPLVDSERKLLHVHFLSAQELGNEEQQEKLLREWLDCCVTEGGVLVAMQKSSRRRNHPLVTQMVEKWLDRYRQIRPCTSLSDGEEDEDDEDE
Summary of the method: as §1

[9] = molecular target: T5, YOD1 (UniProt Q5VVQ6)
T5 sequence (whole entry): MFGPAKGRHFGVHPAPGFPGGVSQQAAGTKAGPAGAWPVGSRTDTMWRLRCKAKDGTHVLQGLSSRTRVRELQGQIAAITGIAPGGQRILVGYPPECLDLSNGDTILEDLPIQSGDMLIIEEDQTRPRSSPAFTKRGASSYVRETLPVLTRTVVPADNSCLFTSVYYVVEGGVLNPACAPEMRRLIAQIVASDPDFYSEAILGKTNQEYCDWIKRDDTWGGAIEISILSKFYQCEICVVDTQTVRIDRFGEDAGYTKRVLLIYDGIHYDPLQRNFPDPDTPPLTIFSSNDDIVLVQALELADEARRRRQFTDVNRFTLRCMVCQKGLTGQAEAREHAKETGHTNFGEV
Summary of the method: as §1

Measured: log2 ratio of Biotin-Ahx-Ub-VS probe labelling

Sequence of UniProt O00507 (O00507 whole entry): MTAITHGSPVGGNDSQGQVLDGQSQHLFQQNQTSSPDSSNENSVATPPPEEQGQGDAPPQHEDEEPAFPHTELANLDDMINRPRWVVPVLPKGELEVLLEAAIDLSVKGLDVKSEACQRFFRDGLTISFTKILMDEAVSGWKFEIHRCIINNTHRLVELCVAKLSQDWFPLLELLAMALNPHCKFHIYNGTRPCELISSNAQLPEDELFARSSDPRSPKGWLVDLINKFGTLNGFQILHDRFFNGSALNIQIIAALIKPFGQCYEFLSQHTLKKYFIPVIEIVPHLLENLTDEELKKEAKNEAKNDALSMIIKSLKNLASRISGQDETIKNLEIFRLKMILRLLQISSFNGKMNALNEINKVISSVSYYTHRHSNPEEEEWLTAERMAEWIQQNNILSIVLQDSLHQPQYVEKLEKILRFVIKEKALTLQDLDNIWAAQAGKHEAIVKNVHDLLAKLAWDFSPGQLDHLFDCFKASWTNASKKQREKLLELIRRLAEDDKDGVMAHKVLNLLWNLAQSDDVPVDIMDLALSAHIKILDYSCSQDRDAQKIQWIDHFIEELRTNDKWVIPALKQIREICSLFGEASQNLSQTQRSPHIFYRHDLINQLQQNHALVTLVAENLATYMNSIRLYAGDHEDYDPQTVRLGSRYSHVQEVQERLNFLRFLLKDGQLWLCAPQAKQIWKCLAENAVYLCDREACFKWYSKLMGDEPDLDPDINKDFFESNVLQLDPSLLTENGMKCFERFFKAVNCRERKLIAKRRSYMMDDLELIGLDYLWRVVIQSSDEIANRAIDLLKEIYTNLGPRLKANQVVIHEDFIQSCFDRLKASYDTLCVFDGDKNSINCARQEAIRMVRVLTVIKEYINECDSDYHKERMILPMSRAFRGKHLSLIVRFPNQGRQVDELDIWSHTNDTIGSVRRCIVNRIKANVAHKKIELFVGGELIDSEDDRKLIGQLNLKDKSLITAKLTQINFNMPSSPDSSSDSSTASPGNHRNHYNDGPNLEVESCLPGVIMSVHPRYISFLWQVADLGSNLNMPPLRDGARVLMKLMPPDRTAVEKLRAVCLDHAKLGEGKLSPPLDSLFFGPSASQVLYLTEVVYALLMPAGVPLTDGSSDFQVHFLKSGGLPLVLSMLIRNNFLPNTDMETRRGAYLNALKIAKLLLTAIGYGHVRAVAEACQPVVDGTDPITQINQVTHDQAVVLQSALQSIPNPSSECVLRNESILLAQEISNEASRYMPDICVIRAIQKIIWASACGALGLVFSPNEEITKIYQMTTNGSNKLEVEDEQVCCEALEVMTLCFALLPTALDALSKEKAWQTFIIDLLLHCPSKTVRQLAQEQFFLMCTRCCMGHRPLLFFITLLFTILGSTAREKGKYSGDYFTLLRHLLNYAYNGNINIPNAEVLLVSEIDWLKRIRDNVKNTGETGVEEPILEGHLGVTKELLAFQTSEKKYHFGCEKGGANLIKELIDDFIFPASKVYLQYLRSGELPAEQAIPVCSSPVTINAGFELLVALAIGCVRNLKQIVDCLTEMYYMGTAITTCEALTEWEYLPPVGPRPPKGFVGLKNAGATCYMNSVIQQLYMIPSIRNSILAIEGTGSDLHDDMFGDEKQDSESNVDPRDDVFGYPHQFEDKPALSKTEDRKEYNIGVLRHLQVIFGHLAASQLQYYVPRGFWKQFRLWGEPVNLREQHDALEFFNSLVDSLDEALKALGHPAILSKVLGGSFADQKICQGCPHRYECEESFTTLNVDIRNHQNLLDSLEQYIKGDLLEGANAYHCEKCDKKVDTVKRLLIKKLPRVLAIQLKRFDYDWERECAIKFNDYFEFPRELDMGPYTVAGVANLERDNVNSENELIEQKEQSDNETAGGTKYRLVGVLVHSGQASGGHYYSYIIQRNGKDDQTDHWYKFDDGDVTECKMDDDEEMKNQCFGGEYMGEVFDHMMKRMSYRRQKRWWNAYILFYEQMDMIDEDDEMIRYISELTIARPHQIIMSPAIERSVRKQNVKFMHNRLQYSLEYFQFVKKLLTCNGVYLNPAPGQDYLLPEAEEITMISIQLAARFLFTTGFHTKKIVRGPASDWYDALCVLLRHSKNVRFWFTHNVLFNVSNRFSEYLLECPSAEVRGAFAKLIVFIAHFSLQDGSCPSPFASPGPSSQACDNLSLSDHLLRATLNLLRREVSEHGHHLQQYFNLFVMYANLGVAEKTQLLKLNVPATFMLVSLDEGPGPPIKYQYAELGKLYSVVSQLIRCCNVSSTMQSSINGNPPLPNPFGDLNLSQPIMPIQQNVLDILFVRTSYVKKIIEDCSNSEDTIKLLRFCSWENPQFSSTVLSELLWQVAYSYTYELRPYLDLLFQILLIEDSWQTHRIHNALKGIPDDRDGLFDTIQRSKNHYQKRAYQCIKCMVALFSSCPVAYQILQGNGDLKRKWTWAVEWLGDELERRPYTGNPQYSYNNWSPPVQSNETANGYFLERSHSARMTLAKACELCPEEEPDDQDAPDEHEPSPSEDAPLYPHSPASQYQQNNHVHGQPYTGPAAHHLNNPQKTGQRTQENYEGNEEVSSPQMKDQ
Sequence of UniProt P51784 (P51784 whole entry): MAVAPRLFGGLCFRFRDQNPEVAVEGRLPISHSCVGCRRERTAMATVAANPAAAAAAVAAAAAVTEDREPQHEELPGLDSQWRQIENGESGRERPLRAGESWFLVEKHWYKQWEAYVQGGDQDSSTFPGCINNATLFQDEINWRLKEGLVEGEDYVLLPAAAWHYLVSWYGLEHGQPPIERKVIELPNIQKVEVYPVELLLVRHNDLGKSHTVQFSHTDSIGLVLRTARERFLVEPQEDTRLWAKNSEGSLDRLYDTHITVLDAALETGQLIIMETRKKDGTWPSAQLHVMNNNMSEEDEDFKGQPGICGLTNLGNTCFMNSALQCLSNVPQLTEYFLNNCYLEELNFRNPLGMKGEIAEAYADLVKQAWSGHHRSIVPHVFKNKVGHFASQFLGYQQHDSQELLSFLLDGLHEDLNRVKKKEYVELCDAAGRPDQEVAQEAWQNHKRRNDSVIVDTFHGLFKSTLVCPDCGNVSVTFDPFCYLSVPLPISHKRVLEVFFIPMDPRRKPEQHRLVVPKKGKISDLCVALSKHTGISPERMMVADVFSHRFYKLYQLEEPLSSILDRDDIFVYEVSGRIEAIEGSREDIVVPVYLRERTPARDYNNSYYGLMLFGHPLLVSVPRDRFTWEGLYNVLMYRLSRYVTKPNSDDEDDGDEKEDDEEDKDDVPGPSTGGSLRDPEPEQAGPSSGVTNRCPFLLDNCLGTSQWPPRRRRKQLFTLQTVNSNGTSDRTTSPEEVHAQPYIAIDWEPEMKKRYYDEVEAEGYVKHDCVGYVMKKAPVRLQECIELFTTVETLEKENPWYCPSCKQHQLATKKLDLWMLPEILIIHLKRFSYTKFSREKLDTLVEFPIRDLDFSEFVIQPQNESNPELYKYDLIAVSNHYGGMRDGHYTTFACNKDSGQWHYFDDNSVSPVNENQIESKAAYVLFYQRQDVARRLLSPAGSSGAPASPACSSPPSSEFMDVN
Sequence of UniProt O00487 (O00487 whole entry): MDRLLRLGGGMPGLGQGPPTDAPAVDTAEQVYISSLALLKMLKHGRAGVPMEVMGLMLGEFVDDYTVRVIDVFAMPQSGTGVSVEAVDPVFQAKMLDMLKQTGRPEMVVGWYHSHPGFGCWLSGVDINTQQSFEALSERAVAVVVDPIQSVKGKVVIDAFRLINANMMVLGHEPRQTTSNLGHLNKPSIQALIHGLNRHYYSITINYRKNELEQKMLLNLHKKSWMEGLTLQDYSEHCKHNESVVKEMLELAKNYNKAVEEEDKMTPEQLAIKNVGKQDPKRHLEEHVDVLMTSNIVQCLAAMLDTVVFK

Cc1cccn2cc(CCNC(=O)CCl)nc12.Cl
inactive: [1] -0.145 | [2] -0.197 | [3] -0.143 | [4] -0.122 | [5] -0.0486 | [6] -0.332 | [7] -0.379 | [8] -0.18 | [9] -0.095
